Test [1] can be described thus: qHTS Assay for Identification of Small Molecule Antagonists for NFkB Signaling Pathway (AID 895; active = well fitted inhibition curve with a large enough effect in the signal ratio, with a control signal flat, not every such curve was filed as active; the % refers to the signal ratio; also: potency is read from the fitted curve at half-maximal effect). Put shortly: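 Beta-lactamase reporter read-out (460 and 530 nm emission ratio, 405 nm excitation, 2 hrs substrate loading RT) after 5 hr stimulation with 10 pM TNF alpha in compound-treated NFkB-bla ME-180 cells in low-serum medium.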
For orientation: Quantitative high-throughput screening tests each substance at several concentrations.

In test [2] the target is Muscarinic acetylcholine receptor M1 (Rattus norvegicus) (UniProt P08482). The experiment in a line: qHTS Assay for Antagonists of Acetylcholine Muscarinic M1 Receptor: Kinetic Measurement of Intracellular Calcium Response (AID 943).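 Also: Fluo-4 calcium signal as peak divided by basal fluorescence over 4 min; series mostly up to about 35 µM; nearly all actives have a fitted effect of over 75% in size.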 Summed up:
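Antagonism is measured as inhibition of the carbachol-evoked calcium rise in CHO cells transfected with rat M1. Cells are dye-loaded, exposed to compound for 10 min, then stimulated with 100 nM carbachol (EC80).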

For test [3] the target is unchanged. The experiment in a line: qHTS Assay for Antagonists of Acetylcholine Muscarinic M1 Receptor: Measurement of IP-One Response (AID 944). Also: nearly all actives have a fitted effect of over 75% in size. Put shortly: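 Antagonist mode with rat M1 receptor transfected into CHO cells. Compound is added first for 10 min, carbachol at its EC80 follows for 30 min, and lysis reagents then allow TR-FRET detection of accumulated IP1.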

Test [4] addresses Cytochrome P450 2C9 (Homo sapiens) (UniProt P11712). The experiment in a line: qHTS Assay for Inhibitors and Substrates of Cytochrome P450 2C9 (AID 883). Also: nearly all actives have a fitted effect of over 60% in size. Also: potency is read from the fitted curve at half-maximal effect. Put shortly:
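Inhibition of CYP2C9 is scored as loss of luminescence, with 57uM sulphaphenazole defining 100% inhibition. Substrate Luciferin-H is used at 100uM, equal to its KM; enzyme at 10nM in 25mM KPO4, 60 min at 37C with NADPH regeneration.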

Test [5] has as its target Cytochrome P450 3A4 (Homo sapiens) (UniProt P08684). The experiment in a line: qHTS Assay for Inhibitors and Substrates of Cytochrome P450 3A4 (AID 884). Also: series mostly up to about 57 µM; % is scaled to controls: 0 for no effect and ±100 for the full control effect; nearly all actives have a fitted effect of over 50% in size. Summed up: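 Luminescent readout of luciferin produced by CYP3A4 (20 nM) dealkylation of Luciferin-PPXE, 25 uM (its KM). NADPH-driven reaction ran 60 min at RT after 10 min compound preincubation; data scaled to 57 uM ketoconazole as 100% inhibition.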

Test [6] is described as follows: qHTS Assay for Identification of Small Molecule Agonists for Hypoxia Response Element Signaling Pathway (AID 914; active = well fitted activation curve with a large enough effect in the signal ratio, with a control signal flat, not every such curve was filed as active; the % refers to the signal ratio; also: potency is read from the fitted curve at half-maximal effect; as to activation: % of control where 0% means no effect). The conditions noted are these: ME-180 (cervical carcinoma) HRE-bla reporter, beta-lactamase ratio, CoCl2, 17 h; activation: hits give high values. Summed up: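 Compounds in a titration series were added to ME-180 reporter cells alongside an EC50 level of CoCl2. After 17 hours, beta-lactamase activity was read as the 460nm/530nm emission ratio of CCF4, giving AC50 values.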

For test [7], the target named is Cytochrome P450 3A4 (Homo sapiens) (UniProt P08684). The experiment in a line: qHTS Assay for Activators of Cytochrome P450 3A4 (AID 885). Also: nearly all actives have a fitted effect of over 65% in size. Summed up: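 Luminescent readout of luciferin formed from 25 uM Luciferin-PPXE (KM level) by 20 nM CYP3A4 in 200 mM KPO4, with 60 min NADPH-driven reaction at room temperature after 10 min compound exposure. Ketoconazole (57 uM) defined 100% inhibition.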
Sequence of Cytochrome P450 3A4 (Homo sapiens) (P08684 whole entry, looked up): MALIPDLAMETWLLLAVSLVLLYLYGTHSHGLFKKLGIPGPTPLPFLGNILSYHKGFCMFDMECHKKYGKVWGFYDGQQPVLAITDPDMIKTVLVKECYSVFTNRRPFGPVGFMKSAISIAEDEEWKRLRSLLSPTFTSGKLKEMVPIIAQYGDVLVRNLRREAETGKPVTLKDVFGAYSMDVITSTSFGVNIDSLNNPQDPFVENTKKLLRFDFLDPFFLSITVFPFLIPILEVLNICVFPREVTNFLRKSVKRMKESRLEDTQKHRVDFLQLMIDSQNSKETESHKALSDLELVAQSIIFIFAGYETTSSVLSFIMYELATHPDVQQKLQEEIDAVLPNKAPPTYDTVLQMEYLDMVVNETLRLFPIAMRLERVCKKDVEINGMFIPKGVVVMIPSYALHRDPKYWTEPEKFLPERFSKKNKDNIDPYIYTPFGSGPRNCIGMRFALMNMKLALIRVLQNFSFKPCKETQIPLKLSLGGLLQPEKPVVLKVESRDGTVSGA

In test [8] the target is Cytochrome P450 2D6 (Homo sapiens) (UniProt P10635). The experiment in a line: qHTS Assay for Inhibitors and Substrates of Cytochrome P450 2D6 (AID 891). Also: nearly all actives have a fitted effect of over 60% in size. Also: potency is read from the fitted curve at half-maximal effect. Summed up: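 Luminescent read-out of luciferin formed by 5 nM human CYP2D6 demethylating 30 uM Luciferin-ME EGE (Km level) over 60 min at room temperature after NADPH regeneration addition. Data normalized to full inhibition by 1.43 uM quinidine.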
Sequence of Cytochrome P450 2D6 (Homo sapiens) (P10635 whole entry, looked up): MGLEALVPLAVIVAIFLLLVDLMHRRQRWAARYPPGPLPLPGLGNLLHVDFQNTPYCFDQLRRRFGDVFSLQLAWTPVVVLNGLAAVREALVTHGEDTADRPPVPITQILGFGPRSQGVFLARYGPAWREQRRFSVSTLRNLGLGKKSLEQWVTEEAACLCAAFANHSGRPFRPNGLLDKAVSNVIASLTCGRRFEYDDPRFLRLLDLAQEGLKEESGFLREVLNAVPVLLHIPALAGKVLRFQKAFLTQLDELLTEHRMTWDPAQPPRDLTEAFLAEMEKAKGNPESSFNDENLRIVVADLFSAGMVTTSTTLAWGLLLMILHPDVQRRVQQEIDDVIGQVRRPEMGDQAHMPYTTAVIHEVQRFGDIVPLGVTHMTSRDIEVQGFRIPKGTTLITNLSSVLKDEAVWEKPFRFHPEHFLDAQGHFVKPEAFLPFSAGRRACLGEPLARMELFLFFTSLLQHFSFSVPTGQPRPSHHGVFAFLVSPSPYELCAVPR

In test [9] the target is Alpha-galactosidase A (Homo sapiens) (UniProt P06280). The experiment in a line: Counterscreen for Glucocerebrosidase Inhibitors: qHTS Assay for Human alpha-Galactosidase at pH 4.5 (AID 992). Also: 0% is about no effect. Summed up: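 Fluorogenic 1536-well qHTS at pH 4.5 (citrate, Tween-20): 2 nM enzyme, 80 uM 4-MU-alpha-galactoside, 20 min room temperature, NaOH/glycine stop. Titration 0.7 nM to 77 uM, data normalized to no-enzyme and full-activity controls, Hill-fitted AC50.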
Sequence of Alpha-galactosidase A (Homo sapiens) (P06280 whole entry, looked up): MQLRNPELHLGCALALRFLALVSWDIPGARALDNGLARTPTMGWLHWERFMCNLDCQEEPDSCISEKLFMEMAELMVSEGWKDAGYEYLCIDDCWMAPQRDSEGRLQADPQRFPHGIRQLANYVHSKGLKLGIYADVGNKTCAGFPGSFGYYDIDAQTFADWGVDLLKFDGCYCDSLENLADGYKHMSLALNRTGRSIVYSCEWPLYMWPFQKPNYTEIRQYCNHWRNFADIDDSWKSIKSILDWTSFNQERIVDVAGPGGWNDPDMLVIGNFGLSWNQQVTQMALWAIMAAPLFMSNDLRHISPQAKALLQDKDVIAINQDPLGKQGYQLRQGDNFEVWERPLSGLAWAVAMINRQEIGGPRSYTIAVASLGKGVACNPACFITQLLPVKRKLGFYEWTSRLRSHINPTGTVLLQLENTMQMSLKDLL

For test [10], the target named is Lysosomal acid glucosylceramidase (Homo sapiens) (UniProt P04062). The experiment in a line: Glucocerebrosidase-p2 (AID 348; in the data active = potency below about 10 µM; also: potency is read from the fitted curve at half-maximal effect). The conditions noted are these: purified GBA, blue fluorogenic substrate, 40 min. Summed up:
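Normal human glucocerebrosidase (0.2 nM) with blue fluorogenic substrate (80 uM final) in citrate/phosphate pH 5.9 with 10mM sodium taurocholate, 0.01% tween-20; 40 min RT, NaOH/glycine stop; fluorescence Ex 365/Em 440; AC50 from a titration from 0.6 nM upwards.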

Test [11] is described as follows: Confirmation and Secondary Assay for Modulators of Hemoglobin Beta Chain Splicing at IVS2 654 locus (AID 910).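 Also: HeLa cells stably carrying EGFP split by mutant beta-globin IVS2-654 intron; per-well total GFP intensity by laser scanning cytometry after 2-day treatment; % of control where 0% means no effect.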 Summed up: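 Readout: per-well total peak green fluorescence (488 nm ex, 500–520 nm em) from objects 5–250 µm, reflecting correct splicing of an EGFP-654 reporter. Compounds were applied for 2 days at 37 °C to overnight-plated HeLa EGFP-654 cells; controls were DMSO and 500 nM IVS2-654 PNA.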

Test [12] can be described thus: Confirmation and Secondary Assay for Modulators of Hemoglobin Beta Chain Splicing at IVS2 705 locus (AID 930).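 Also: HeLa cells stably expressing the EGFP-705 splicing reporter; series mostly up to about 46 µM; % of control where 0% means no effect.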 Put shortly: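 Assay measures total GFP intensity per well in HeLa EGFP-705 cells after 2 days with compound; mis-splicing normally truncates EGFP, so fluorescence indicates corrected splicing.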
Test [13] concerns the target Cytochrome P450 2C19 (Homo sapiens) (UniProt P33261). The experiment in a line: qHTS Assay for Inhibitors and Substrates of Cytochrome P450 2C19 (AID 899). Also: % is scaled to controls: 0 for no effect and ±100 for the full control effect; nearly all actives have a fitted effect of over 60% in size. Put shortly: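 5nM enzyme + 10uM Luciferin-H EGE (=KM), 50mM KPO4; cpd pin-transferred, 10 min 37C; NADPH regen, 60 min 37C; stopped w/ luciferin detection reagent, 20 min; luminescence. Normalized to 57uM ketoconazole (AC100).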

The target in test [14] is Pyruvate kinase (Leishmania mexicana) (UniProt Q27686). The experiment in a line: qHTS Validation Assay for Activators of Leishmania Mexicana Pyruvate Kinase (AID 959). As to conditions: purified L. mexicana pyruvate kinase, enzyme activity. Summed up:
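Pyruvate kinase activity of E451W LmPYK (0.2 nM) was followed as ATP output after 1 h at room temperature with 0.5 mM PEP and 0.1 mM ADP, detected by PKLight luminescence.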

Test [15] concerns the target Tyrosyl-DNA phosphodiesterase 1 (Homo sapiens) (UniProt Q9NUW8). The experiment in a line: Confirmation Assay for Inhibitors of Tyrosyl-DNA Phosphodiesterase (TDP1) (AID 489007). Also: potency is read from the fitted curve at half-maximal effect; nearly all actives have a fitted effect of over 40% in size. As to conditions: recombinant human TDP1 enzymatic activity, dose-response. Put shortly:
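Compounds are preincubated 15 min at room temperature with 1 nM recombinant human Tdp1. The reaction starts on adding 15 nM FITC-phosphotyrosine DNA substrate, runs 5 min, and is detected by AlphaScreen beads after 10 min.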

Test [16] concerns the target Pyruvate kinase PKM (Homo sapiens) (UniProt P14618). The experiment in a line: qHTS Assay for Inhibitors of Human Muscle Pyruvate Kinase (AID 958). Put shortly: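 Enzyme was run at intermediate activity so both inhibitors and activators could be detected. ATP formed from ADP and PEP by 0.1 nM human PKM2 during a 1 h room-temperature incubation was quantified by coupled luciferase luminescence.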

A short description of test [17]: qHTS Assay for Identification of Small Molecule Antagonists for Thrombopoietin (TPO) Signaling Pathway (AID 918). Also: potency is read from the fitted curve at half-maximal effect; nearly all actives have a fitted effect of over 60% in size. The conditions noted are these: TPO-dependent cell signaling reporter, antagonist mode. Put shortly: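 Inhibitors of TPO signaling are sought by stimulating IL-3-starved murine Ba/F3 cells (human TPO receptor, Glycoprotein IIb-driven luciferase) with TPO at its EC50 of 26 pM alongside compound. After 24 hrs at 37 C, reporter luminescence is measured.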

“And” between values parts separate entries of the source, which are not always exact repeats. Equal entries are not always repeated. Values without a mark were called inactive. Results filed as inconclusive are left out. The source made the active and inactive calls. Unless noted, calls follow the shape of the dose curve; as a rule, active = well fitted curve in the direction sought with a large enough effect; inconclusive = small, poorly fitted or top-dose-only effect, or another doubt; inactive = no such curve, though single readings can be large; an effect the other way counts as inactive or inconclusive.

Sequence of Cytochrome P450 2C19 (Homo sapiens) (P33261 whole entry, looked up): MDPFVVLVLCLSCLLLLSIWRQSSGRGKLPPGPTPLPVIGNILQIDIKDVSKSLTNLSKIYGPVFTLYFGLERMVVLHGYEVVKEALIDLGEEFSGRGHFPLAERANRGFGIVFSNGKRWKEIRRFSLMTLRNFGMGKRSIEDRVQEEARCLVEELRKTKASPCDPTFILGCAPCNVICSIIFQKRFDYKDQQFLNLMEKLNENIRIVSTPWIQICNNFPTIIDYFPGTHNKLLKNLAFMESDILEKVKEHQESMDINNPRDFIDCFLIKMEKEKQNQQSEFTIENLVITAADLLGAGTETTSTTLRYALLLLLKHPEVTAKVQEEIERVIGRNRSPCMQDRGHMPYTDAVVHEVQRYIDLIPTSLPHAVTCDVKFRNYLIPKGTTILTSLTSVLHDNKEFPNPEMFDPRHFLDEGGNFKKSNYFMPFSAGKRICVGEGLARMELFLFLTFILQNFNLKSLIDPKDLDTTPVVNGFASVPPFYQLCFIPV
Sequence of Cytochrome P450 2C9 (Homo sapiens) (P11712 whole entry, looked up): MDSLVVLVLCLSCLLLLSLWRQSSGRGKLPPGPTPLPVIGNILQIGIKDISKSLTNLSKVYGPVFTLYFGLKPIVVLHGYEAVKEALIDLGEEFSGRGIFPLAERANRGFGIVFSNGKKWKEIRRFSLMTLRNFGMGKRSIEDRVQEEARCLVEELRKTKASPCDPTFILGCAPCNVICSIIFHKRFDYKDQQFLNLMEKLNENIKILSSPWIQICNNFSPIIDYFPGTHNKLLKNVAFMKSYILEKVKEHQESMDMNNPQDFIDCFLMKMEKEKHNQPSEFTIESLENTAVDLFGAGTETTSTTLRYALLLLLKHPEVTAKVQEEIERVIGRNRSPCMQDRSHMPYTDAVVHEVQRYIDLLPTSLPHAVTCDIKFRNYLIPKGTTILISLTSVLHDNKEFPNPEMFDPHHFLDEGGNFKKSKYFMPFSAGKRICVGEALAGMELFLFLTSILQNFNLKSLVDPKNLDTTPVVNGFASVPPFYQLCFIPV
Sequence of Muscarinic acetylcholine receptor M1 (Rattus norvegicus) (P08482 whole entry, looked up): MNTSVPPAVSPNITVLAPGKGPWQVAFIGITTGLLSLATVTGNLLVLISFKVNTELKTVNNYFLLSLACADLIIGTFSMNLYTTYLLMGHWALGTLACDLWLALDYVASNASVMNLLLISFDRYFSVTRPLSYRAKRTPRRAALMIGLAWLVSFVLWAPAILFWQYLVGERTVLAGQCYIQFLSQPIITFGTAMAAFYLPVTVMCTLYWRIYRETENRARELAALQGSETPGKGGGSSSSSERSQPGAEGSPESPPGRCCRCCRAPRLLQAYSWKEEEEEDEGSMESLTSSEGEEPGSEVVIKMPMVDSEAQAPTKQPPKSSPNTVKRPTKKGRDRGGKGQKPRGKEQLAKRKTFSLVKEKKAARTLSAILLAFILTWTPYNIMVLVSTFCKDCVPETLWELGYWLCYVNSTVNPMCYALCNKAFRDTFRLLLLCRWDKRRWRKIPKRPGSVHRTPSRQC
Sequence of Lysosomal acid glucosylceramidase (Homo sapiens) (P04062 whole entry, looked up): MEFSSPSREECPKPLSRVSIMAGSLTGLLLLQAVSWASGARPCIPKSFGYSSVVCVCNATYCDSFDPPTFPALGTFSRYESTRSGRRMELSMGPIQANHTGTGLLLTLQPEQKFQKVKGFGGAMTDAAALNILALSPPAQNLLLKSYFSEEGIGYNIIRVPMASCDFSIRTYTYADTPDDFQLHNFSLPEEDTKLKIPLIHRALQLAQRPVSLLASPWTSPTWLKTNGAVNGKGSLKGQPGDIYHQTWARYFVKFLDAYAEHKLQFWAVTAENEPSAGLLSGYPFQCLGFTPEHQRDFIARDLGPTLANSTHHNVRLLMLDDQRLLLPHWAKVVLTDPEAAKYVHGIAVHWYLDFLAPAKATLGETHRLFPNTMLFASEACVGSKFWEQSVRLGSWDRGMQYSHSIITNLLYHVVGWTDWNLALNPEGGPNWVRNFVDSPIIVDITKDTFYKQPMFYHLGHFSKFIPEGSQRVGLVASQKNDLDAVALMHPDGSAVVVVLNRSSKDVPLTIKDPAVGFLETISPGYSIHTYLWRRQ
Sequence of Pyruvate kinase (Leishmania mexicana) (Q27686 2-499 E452W): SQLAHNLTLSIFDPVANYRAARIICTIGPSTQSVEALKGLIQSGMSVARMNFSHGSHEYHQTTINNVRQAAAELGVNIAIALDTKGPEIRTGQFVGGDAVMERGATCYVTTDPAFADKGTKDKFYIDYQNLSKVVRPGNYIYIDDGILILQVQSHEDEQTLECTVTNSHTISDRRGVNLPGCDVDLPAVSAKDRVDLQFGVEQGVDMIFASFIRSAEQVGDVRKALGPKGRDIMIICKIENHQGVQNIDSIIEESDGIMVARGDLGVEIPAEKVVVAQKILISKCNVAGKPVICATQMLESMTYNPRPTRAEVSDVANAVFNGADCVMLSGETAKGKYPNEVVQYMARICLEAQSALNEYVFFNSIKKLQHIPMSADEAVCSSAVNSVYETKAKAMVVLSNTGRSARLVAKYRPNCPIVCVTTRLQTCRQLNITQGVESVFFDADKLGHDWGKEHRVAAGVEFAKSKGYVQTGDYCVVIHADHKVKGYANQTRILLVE
Sequence of Tyrosyl-DNA phosphodiesterase 1 (Homo sapiens) (Q9NUW8 whole entry, looked up): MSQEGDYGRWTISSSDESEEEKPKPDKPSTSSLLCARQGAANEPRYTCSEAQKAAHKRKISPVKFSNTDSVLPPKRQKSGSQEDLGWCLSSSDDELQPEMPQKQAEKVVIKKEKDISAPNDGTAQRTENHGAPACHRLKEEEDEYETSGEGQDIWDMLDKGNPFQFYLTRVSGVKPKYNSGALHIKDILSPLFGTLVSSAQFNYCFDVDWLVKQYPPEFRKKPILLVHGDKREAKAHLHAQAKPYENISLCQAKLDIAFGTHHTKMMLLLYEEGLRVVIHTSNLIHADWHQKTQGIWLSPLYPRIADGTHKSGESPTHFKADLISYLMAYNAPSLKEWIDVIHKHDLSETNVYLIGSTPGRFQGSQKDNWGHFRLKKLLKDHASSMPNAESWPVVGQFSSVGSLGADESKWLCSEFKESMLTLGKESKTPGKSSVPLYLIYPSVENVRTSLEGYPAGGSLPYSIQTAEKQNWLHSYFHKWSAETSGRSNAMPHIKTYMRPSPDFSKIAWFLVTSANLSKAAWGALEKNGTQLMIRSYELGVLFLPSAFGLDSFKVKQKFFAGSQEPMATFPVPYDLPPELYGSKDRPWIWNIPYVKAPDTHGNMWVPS

Turning to `C[C@@H](C[N+](C)(C)C)OC(N)=O`, the Potency result in test [1], in [2] and in test [3] was “inactive” in each case.

Consider `Cc1cccc(C)c1OC[C@H](C)N`, for which the Potency entry in test [4], in test [5] and in test [3] was “inactive” each time. Also, the Potency in test [1] was 0.794 µM (active). In test [6], the activation was -2.33% and -23.1%.

Take `O[C@@](CCN1CCCCC1)(c1ccccc1)C1CCCCC1`: the Potency result in test [7] was “inactive”. Moreover, the Potency in [8] is 5.01 µM (active) and 1.26 µM (active).

`N[C@@H](CO)C(=O)NNCc1ccc(O)c(O)c1O`: the Potency entry in [1], in [2] and in test [3] was “inactive” throughout. In addition, the compound was classed as inactive in test [9].

On to `C[C@@H]1c2cccc(O)c2C(O)=C2C(=O)[C@@]3(O)C(O)=C(C(N)=O)C(=O)[C@@H](N(C)C)[C@@H]3[C@@H](O)[C@@H]21`, for which the Potency entry in test [2] and in test [3] was “inactive” throughout.

Turning to `Cc1cccc(CNc2ncnc3ccc(-c4cccc(NS(C)(=O)=O)c4)cc23)c1`, the Potency in [10] is over 11.4 µM. The Potency entry in test [11] is “inactive”. The outcome in [12] was inactive.

As for `CC(C)(C)NC[C@H](O)c1cc(O)cc(O)c1`, the call in test [9] was inactive.

For `CN1C(=O)CC[C@@H]1c1cccnc1`, the Potency entry in test [4], in test [7], in test [8], in test [1], in test [13] and in [2] was “inactive” each time. Further, the Potency entry in [3] was “inactive”.

As for `NC(=O)c1cc[n+](CC2=C(C(=O)O)N3C(=O)[C@@H](NC(=O)[C@H](c4ccccc4)S(=O)(=O)[O-])[C@@H]3SC2)cc1`, the Potency result in test [1] and in test [2] was “inactive” throughout. For the same compound, the Potency was 3.16 µM (active) in test [14] and 12.6 µM (active) in test [15].

As for `O=C(c1cc(C(F)(F)F)cc(C(F)(F)F)c1)N1CCC2(CCCN(c3ccncc3)C2)CC1`, the Potency in test [10] is over 11.4 µM.

As for `O=c1c(-c2cccs2)nc2cnc(Oc3cccc(Cl)c3)nc2n1C1CC1`, the Potency is over 11.4 µM in [10] and 3.16 µM (active) in test [6].

Regarding `CCn1cc(C(=O)O)c(=O)c2cc(F)c(N3CCN[C@@H](C)C3)c(F)c21`, in test [3], the Potency result was “inactive”.

`COc1ccc([C@H]2Sc3ccccc3N(CCN(C)C)C(=O)[C@H]2OC(C)=O)cc1`: in test [9], the call was inactive.

`CCCCCN(CCCCC)C(=O)[C@H](CCC(=O)O)NC(=O)c1ccc(Cl)c(Cl)c1`: the Potency in [4] was 3.98 µM (active). Moreover, the Potency entry in test [7], in [1], in test [2] and in test [3] was “inactive” in each case. In addition, the outcome in [9] was inactive.

Take `CCCN[C@@H](C)C(=O)Nc1c(C)csc1C(=O)OC`: in test [7], the Potency entry was “inactive”.

`C[C@@H](C(=O)O)c1cccc(C(=O)c2ccccc2)c1`: in test [1], the Potency entry is “inactive”.

With `CO/N=C(\C(=O)N[C@@H]1C(=O)N2C(C(=O)O)=C(COC(C)=O)CS[C@@H]12)c1csc(N)n1`, the Potency result in test [1], in test [13] and in [3] was “inactive” each time. Also, the outcome in [16] and in [9] was inactive. Also, the Potency in test [14] was 25.1 µM (active).

Turning to `CN1[C@@H](CC(=O)c2ccccc2)CCC[C@@H]1C[C@@H](O)c1ccccc1`, the Potency result in test [4] and in test [13] was “inactive” in each case. In addition, the Potency in test [8] is 251 nM (active) and 79.4 nM (active) and 10 nM (active). Besides, the compound was classed as inactive in test [9].

As for `C[C@@]12CC[C@@H]3c4ccc(O)cc4CC[C@H]3[C@H]1CC[C@H]2O`, in test [8], the Potency entry was “inactive”.

Take `CCN(CC)CCC[C@H](C)Nc1c2ccc(Cl)cc2nc2ccc(OC)cc12`: the Potency result in test [7] was “inactive”. Also, the Potency in [8] was 199 nM (active) and 126 nM (active); in test [17] it was 10 µM (active). Besides, the call in [9] was inactive.

`COc1c(O)cc2c(c1O)[C@@H]1O[C@@H](CO)[C@@H](O)[C@@H](O)[C@@H]1OC2=O`: in [6], the activation is 14.6%.

Consider `CC(=O)O[C@@H](C)C[N+](C)(C)C`, for which the Potency result in test [2] and in test [3] was “inactive” each time.

The values above are taken from PubChem BioAssay (NCATS).
